{"source": "PubChem BioAssay (NCATS)", "key": {"[1]": {"system": "Zika virus NS2B-NS3 protease (unlinked complex)", "assay": "Primary screen GU Rhodamine qHTS for Zika virus inhibitors: Unlinked NS2B-NS3 protease assay (AID 1347159); note: nearly all actives have a fitted effect of over 60% in size; note: potency is the fitted concentration of half-maximal effect", "method_in_brief": "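A qHTS format was used, with compound concentrations ranging up to 114 microM. Each compound was preincubated with 25 nM NS2B-NS3 protease, and the substrate was then added at 1.5 microM. Curves were fitted with a 4-parameter Hill model.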"}, "[2]": {"system": "Zika virus NS2B-NS3 protease (linked construct)", "assay": "Primary screen NINDS Rhodamine qHTS for Zika virus inhibitors (AID 1347160); note: nearly all actives have a fitted effect of over 55% in size; note: potency is the fitted concentration of half-maximal effect", "method_in_brief": "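Kinetic fluorescence (Ex 480 nm, Em 540 nm) over 15 min with 1.5 microM Rhodamine110 peptide and 25 nM linked protease.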"}, "[3]": {"assay": "ZIKV-mCherry secondary qHTS for Zika virus inhibitors (AID 1347158); note: potency is the fitted concentration of half-maximal effect; for activity change, negative = inhibition: top concentration of the series differs between compounds", "method_in_brief": "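Vero, 5,000 cells/well, o/n 37 °C; cpd pin-transferred in DMSO; ZIKV-mCherry MOI 1, 48-72 h 37 °C; 32% PFA stock fix, Hoechst; imaged 10x DAPI/mCherry; mCherry+ threshold 450 RFU; % infection.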"}, "[4]": {"assay": "Confirmatory screen NINDS Rhodamine qHTS for Zika virus inhibitors (AID 1347161); note: nearly all actives have a fitted effect of over 60% in size; note: potency is the fitted concentration of half-maximal effect;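 for activity change, negative = inhibition: purified Zika NS2B-NS3 protease with linked NS2B cofactor domain and Rhodamine110 peptide substrate; series mostly up to about 110 µM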", "method_in_brief": "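Single-chain NS2B-NS3 protease, 25 nM, pH 8.0; compounds preincubated 15 min. Activity: Rhodamine110 release from 1.5 microM substrate over 15 min, room temperature, data fitted to 4-parameter Hill.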"}, "[5]": {"system": "Zika virus NS2B-NS3 protease (linked)", "assay": "384 well plate NINDS AMC confirmatory qHTS for Zika virus inhibitors (AID 1347163); note: nearly all actives have a fitted effect of over 50% in size; note: potency is the fitted concentration of half-maximal effect;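 for activity change, negative = inhibition: linked protease at 5 30 or 60 nM final depending on run; fluorescence of AMC released from Ac-VKTGKR-AMC peptide cleaved by the protease; top concentration of the series differs between compounds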", "method_in_brief": "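Linked NS2B-NS3 protease (final 5 nM, 30 nM or 60 nM) was preincubated with compounds (final up to 1 mM) for ~15 minutes. Ac-VKTGKR-AMC substrate (final 30 microM) then reacted for 25 minutes at room temperature in the dark. Fluorescence (ex 355/em 460 nm) was normalized to no-enzyme and no-inhibitor controls.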"}, "[6]": {"system": "Zika virus NS2B-NS3 protease (linked construct)", "assay": "384 well plate NINDS Rhodamine confirmatory qHTS for Zika virus inhibitors (AID 1347164); note: nearly all actives have a fitted effect of over 65% in size; note: potency is the fitted concentration of half-maximal effect; for activity change, negative = inhibition: top concentration of the series differs between compounds", "method_in_brief": "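Fluorescence read at ex 485 nm/em 538 nm, 25 min after adding 10 microM Ac-LKRR-Rd substrate at room temperature in the dark; signal normalized to no-enzyme and no-inhibitor controls. Enzyme final 5, 30 or 60 nM; compounds, ~15 min preincubation.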"}, "[7]": {"assay": "Vero cells viability qHTS for Zika virus inhibitors (AID 1347167)", "method_in_brief": "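Cells seeded at 2.5 x 10^5 cells/mL in DMEM with 4% FBS and attached overnight at 37 degrees C, then exposed to compound for 24 to 48 hours. Viability read as ATP content by CellTiter Glo luminescence.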"}, "[8]": {"assay": "Tertiary RLuc qRT-PCR qHTS assay for Zika virus inhibitors (AID 1347169); note: top concentration of the series differs between compounds; nearly all actives have a fitted effect of over 55% in size", "method_in_brief": "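Luminescence read-out: live-cell Renilla luciferase substrate applied to infected Vero cells, signal measured after 1-1.5 hrs. Cells had received compound before ZIKV-RLuc (Cambodian strain, MOI 1-2) infection and were incubated 48-72 hrs at 37 degrees C.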"}}, "note": "Several values for one entry are separate records, joined by “and”; a condition that tells them apart may be missing. Equal entries are not always repeated. Inconclusive results are not listed. Entries that show only a call come without a potency. Unmarked numbers belong to inactive results. Activity calls are given as the source filed them. Calls come from the whole dose curve; as a rule, active = well fitted curve in the direction sought with a large enough effect; inconclusive = small, poorly fitted or top-dose-only effect, or another doubt; inactive = no such curve, though single readings can be large; an effect the other way counts as inactive or inconclusive.", "data": [{"compound": "Nc1cccc(-c2cc3c(Oc4cccc(O)c4)ncnc3[nH]2)c1", "values": [{"measurement": "Potency", "setting": "[1]", "result": "inactive"}, {"measurement": "Potency", "setting": "[2]", "result": "inactive"}]}, {"compound": "Cc1cnc(Nc2ccc(F)cc2Cl)nc1-c1c[nH]c(C(=O)N[C@H](CO)c2cccc(Cl)c2)c1", "values": [{"measurement": "Potency", "setting": "[1]", "result": "39.8 µM (active)"}]}, {"compound": "Cc1ccc(C(N)=O)cc1Nc1nccc(-c2cn(C(C)C)c3cnccc23)n1", "values": [{"measurement": "Potency", "setting": "[1]", "result": "inactive"}, {"measurement": "Potency", "setting": "[2]", "result": "inactive"}]}, {"compound": "CC(C)c1noc(N2CCC(COc3ccc(-c4ccc(S(C)(=O)=O)cc4)nc3)CC2)n1", "values": [{"measurement": "Potency", "setting": "[1]", "result": "inactive"}, {"measurement": "Potency", "setting": "[2]", "result": "inactive"}]}, {"compound": "CN(C)c1nc(Cc2ccc(NC(=O)c3ccc4ccccc4c3)cc2)nc(Cl)c1CC(=O)O", "values": [{"measurement": "Potency", "setting": "[1]", "result": "28.2 µM (active)"}]}, {"compound": "Cc1c(NC(=O)OC[C@@H]2COCCN2)cn2ncnc(Nc3ccc4c(cnn4Cc4cccc(F)c4)c3)c12", "values": [{"measurement": "Potency", "setting": "[1]", "result": "inactive"}, {"measurement": "Potency", "setting": "[2]", "result": "inactive"}]}, {"compound": "CC(=O)Nc1nc(C)c(-c2ccc(Cl)c(S(=O)(=O)NCCO)c2)s1", "values": [{"measurement": "Potency", "setting": "[1]", "result": "inactive"}, {"measurement": "Potency", "setting": "[2]", "result": "inactive"}]}, {"compound": "C=CC(=O)Nc1cccc(Oc2nc(Nc3ccc(N4CCN(C)CC4)cc3)ncc2Cl)c1", "values": [{"measurement": "Potency", "setting": "[1]", "result": "inactive"}, {"measurement": "Potency", "setting": "[2]", "result": "inactive"}]}, {"compound": "Cn1c(=O)n(-c2ccc(C(C)(C)C#N)cc2)c2c3cc(-c4cnc5ccccc5c4)ccc3ncc21", "values": [{"measurement": "Potency", "setting": "[1]", "result": "inactive"}]}, {"compound": "COc1cc2c(Nc3ccc(NC(=O)c4ccccc4)cc3)ncnc2cc1OCCCN1CCOCC1", "values": [{"measurement": "Potency", "setting": "[1]", "result": "inactive"}, {"measurement": "Potency", "setting": "[2]", "result": "inactive"}]}, {"compound": "COc1c(OCCCN2CCOCC2)ccc2c3n(c(=NC(=O)c4cnc(N)nc4)nc12)CCN3", "values": [{"measurement": "activity change, negative = inhibition", "setting": "[1]", "result": "19.8% [at 19.1 µM]"}, {"measurement": "outcome", "setting": "[2]", "result": "inactive [at 10.7 µM]"}]}, {"compound": "N#CCNC(=O)c1ccc(-c2ccnc(Nc3ccc(N4CCOCC4)cc3)n2)cc1", "values": [{"measurement": "Potency", "setting": "[1]", "result": "inactive"}, {"measurement": "Potency", "setting": "[2]", "result": "inactive"}]}, {"compound": "COc1ccc(F)c(F)c1C(=O)c1cnc(NC2CCN(S(C)(=O)=O)CC2)nc1N", "values": [{"measurement": "Potency", "setting": "[1]", "result": "inactive"}, {"measurement": "Potency", "setting": "[2]", "result": "inactive"}]}, {"compound": "O=C(CCCCCCC(=O)Nc1ccc([C@H]2O[C@@H](CSc3nc(-c4ccccc4)c(-c4ccccc4)o3)C[C@@H](c3ccc(CO)cc3)O2)cc1)NO", "values": [{"measurement": "Potency", "setting": "[1]", "result": "8.91 µM (active)"}]}, {"compound": "CC[C@@H]1C(=O)N(C)c2cnc(Nc3ccc(C(=O)NC4CCC(N5CCN(CC6CC6)CC5)CC4)cc3OC)nc2N1C(C)C", "note": "(some centres undefined)", "values": [{"measurement": "Potency", "setting": "[1]", "result": "inactive"}, {"measurement": "Potency", "setting": "[2]", "result": "inactive"}]}, {"compound": "CNC(=O)c1nn(C)c2c1C(C)(C)Cc1cnc(Nc3ccc(N4CCN(C)CC4)cc3)nc1-2", "values": [{"measurement": "Potency", "setting": "[1]", "result": "inactive"}, {"measurement": "Potency", "setting": "[2]", "result": "inactive"}]}, {"compound": "N#Cc1c(O)c2c(-c3ccc(-c4ccccc4O)cc3)csc2[nH]c1=O", "values": [{"measurement": "Potency", "setting": "[3]", "result": "inactive"}, {"measurement": "Potency", "setting": "[1]", "result": "2 µM (active)"}, {"measurement": "Potency", "setting": "[2]", "result": "2.51 µM (active)"}, {"measurement": "Potency", "setting": "[4]", "result": "2.2 µM (active) and 2.48 µM (active)"}, {"measurement": "Potency", "setting": "[5]", "result": "8.91 µM (active)"}, {"measurement": "Potency", "setting": "[6]", "result": "inactive"}, {"measurement": "Potency", "setting": "[7]", "result": "inactive"}, {"measurement": "Potency", "setting": "[8]", "result": "inactive"}]}, {"compound": "COC(=O)c1ccc2c(C(=Nc3ccc(N(C)C(=O)CN4CCN(C)CC4)cc3)c3ccccc3)c(O)[nH]c2c1", "values": [{"measurement": "Potency", "setting": "[1]", "result": "inactive"}, {"measurement": "Potency", "setting": "[2]", "result": "inactive"}]}, {"compound": "c1nc2nc(Nc3ccc(N4CCOCC4)cc3)nc(NC3CCCCC3)c2[nH]1", "values": [{"measurement": "Potency", "setting": "[1]", "result": "inactive"}, {"measurement": "Potency", "setting": "[2]", "result": "inactive"}]}, {"compound": "Cc1ccc(CN2CCNCC2)cc1NC(=O)CNc1ccc(F)c(F)c1", "values": [{"measurement": "Potency", "setting": "[1]", "result": "inactive"}, {"measurement": "Potency", "setting": "[2]", "result": "inactive"}]}, {"compound": "COc1cccc(-c2ccc(NC(=O)C3=C(C(=O)O)CCC3)c(F)c2)c1", "values": [{"measurement": "Potency", "setting": "[1]", "result": "17.8 µM (active)"}]}, {"compound": "COc1cccc(Nc2c(C(N)=O)cnc3c(C)cc(S(=O)(=O)c4cccc(C(=O)N(C)C)c4)cc23)c1", "values": [{"measurement": "Potency", "setting": "[1]", "result": "inactive"}, {"measurement": "Potency", "setting": "[2]", "result": "inactive"}]}, {"compound": "CC(C)c1cnn2c(NCc3ccccc3)cc(N[C@@H](CO)[C@H](O)CO)nc12", "values": [{"measurement": "Potency", "setting": "[1]", "result": "inactive"}, {"measurement": "Potency", "setting": "[2]", "result": "inactive"}]}, {"compound": "C[C@@]12O[C@@H](C[C@]1(O)CO)n1c3ccccc3c3c4c(c5c6ccccc6n2c5c31)CNC4=O", "values": [{"measurement": "Potency", "setting": "[3]", "result": "8.91 µM (active)"}, {"measurement": "Potency", "setting": "[5]", "result": "inactive"}, {"measurement": "Potency", "setting": "[6]", "result": "inactive"}, {"measurement": "Potency", "setting": "[7]", "result": "inactive"}]}, {"compound": "CC1(C)CCC(c2ccc(Cl)cc2)=C(CN2CCN(c3ccc(C(=O)NS(=O)(=O)c4ccc(N[C@H](CCN5CCOCC5)CSc5ccccc5)c(S(=O)(=O)C(F)(F)F)c4)cc3)CC2)C1", "values": [{"measurement": "Potency", "setting": "[1]", "result": "2.24 µM (active)"}]}, {"compound": "Cc1cc(Nc2nc(N[C@@H](C)c3ccc(F)cc3)c(C#N)cc2F)n[nH]1", "values": [{"measurement": "Potency", "setting": "[1]", "result": "inactive"}]}, {"compound": "COc1cc(-c2nn(C3CCC(N4CCN(C(C)=O)CC4)CC3)c3ncnc(N)c23)ccc1NC(=O)c1cc2ccccc2n1C", "note": "(centres undefined)", "values": [{"measurement": "Potency", "setting": "[1]", "result": "inactive"}, {"measurement": "Potency", "setting": "[2]", "result": "inactive"}]}, {"compound": "Cc1cc(CN2CCN(c3c(Br)cnc4nc(-c5ccc(N6CCN(C)CC6)cc5)[nH]c34)CC2)no1", "values": [{"measurement": "Potency", "setting": "[3]", "result": "inactive"}, {"measurement": "Potency", "setting": "[1]", "result": "inactive"}, {"measurement": "Potency", "setting": "[2]", "result": "inactive"}, {"measurement": "Potency", "setting": "[4]", "result": "inactive"}, {"measurement": "Potency", "setting": "[5]", "result": "inactive"}]}, {"compound": "COC(=O)Nc1nc2ccc(C(=O)c3ccc(F)cc3)cc2[nH]1", "values": [{"measurement": "Potency", "setting": "[1]", "result": "inactive"}, {"measurement": "Potency", "setting": "[2]", "result": "inactive"}]}, {"compound": "O=C(Nc1nc2cccc(-c3ccc(CN4CCS(=O)(=O)CC4)cc3)n2n1)C1CC1", "values": [{"measurement": "Potency", "setting": "[1]", "result": "inactive"}, {"measurement": "Potency", "setting": "[2]", "result": "inactive"}]}, {"compound": "Cc1ccc(NC(=O)C2(c3ccc4c(c3)OC(F)(F)O4)CC2)nc1-c1cccc(C(=O)O)c1", "values": [{"measurement": "Potency", "setting": "[1]", "result": "17.8 µM (active)"}]}, {"compound": "CN(C)CC(C)(C)CNc1nn2c(-c3ccccc3)nnc2cc1C1CCC1", "values": [{"measurement": "Potency", "setting": "[1]", "result": "inactive"}, {"measurement": "Potency", "setting": "[2]", "result": "inactive"}]}, {"compound": "Cc1c(C)n(Cc2ccc(-c3ccccc3C(=O)O)cc2)c2ccc(C(=O)N[C@@H](C)c3ccc([N+](=O)[O-])cc3)cc12", "values": [{"measurement": "Potency", "setting": "[3]", "result": "inactive"}, {"measurement": "Potency", "setting": "[1]", "result": "2.82 µM (active)"}, {"measurement": "Potency", "setting": "[4]", "result": "3.12 µM (active)"}, {"measurement": "Potency", "setting": "[5]", "result": "112 µM (active)"}, {"measurement": "Potency", "setting": "[6]", "result": "22.4 µM (active)"}, {"measurement": "Potency", "setting": "[7]", "result": "inactive"}]}, {"compound": "O=C(O)c1ccc2c(c1)nc(Nc1cccc(Cl)c1)c1ccncc12", "values": [{"measurement": "Potency", "setting": "[1]", "result": "39.8 µM (active)"}]}]}
